Bioassay records (PubChem BioAssay)
Many of the other results were omitted from the sample, so hits are more common in it than they were.
RE007 growth inh – less growth of the S. pombe RE007 Vpr strain | AID 651644 | Potency, µM (highest dose often 92.2 µM), without a hit: at the highest dose activity change, negative = less growth, hits mostly inhibitors | actives 0.21% (n = 360,000) | S. pombe RE007 Vpr strain, BacTiter-Glo ATP luminescence, 24 h; active = well fitted falling curve with a large enough effect; inconclusive = small, poorly fitted or top-dose-only effect; inactive = no such curve, though single readings can be large or run the other way; note: potency is the fitted concentration of half-maximal effect; % is set by controls: 0 for no effect and ±100 for the full control effect; nearly all actives have a fitted effect of over 50% in size
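Fission yeast RE007 carrying one integrated HIV-1 vpr copy, seeded at OD 0.01 in PMG+AL medium with 23 nL pinned compound. Grown 24 h at 30 degrees; viability read by BacTiter-Glo luminescence after 5 min.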
LmPK inhibitor – inhibitors of Leishmania mexicana pyruvate kinase; Q27686; purified LmPK, Kinase-Glo ATP luminescence, 1 h; Potency, µM (titrated, usually from 57.5 µM), for the others: top-dose activity change, negative = inhibition, most hits filed as inhibitors; actives 0.37% (n = 290,000); AID 1721; note: potency is the fitted concentration of half-maximal effect; % is set by controls: 0 for no effect and ±100 for the full control effect
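Kinase-Glo luminescence read after 1 h RT reaction of 0.1 nM LmPK with 0.5 mM PEP and 0.1 mM ADP. Activity scaled between uninhibited and enzyme-free controls.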
Shiga toxin inh – Shiga toxin inhibition; Vero cells, Shiga toxin protein synthesis inhibition reporter; actives 9.2% (n = 290,000); inhibition, % at 38.7 µM; in the data active = inhibition mostly above about 28%, no sharp cut-off; inactive = mostly below about 43%; note: 0% is about no effect
Tb PYK inh – T. brucei pyruvate kinase inhibition | Q57TT1 | TbPYK enzyme, Kinase-Glo Plus ATP luminescence, 45 min | Potency, µM (doses to about 76.8 µM), for inactives: top-dose activity, negative = inhibition, most hits filed as inhibitors | actives 0.12% (n = 410,000) | AID 624173; note: potency is the fitted concentration of half-maximal effect; % is set by controls: 0 for no effect and ±100 for the full control effect; nearly all actives have a fitted effect of over 50% in size
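Enzyme and substrate buffer are dispensed first and compound is pin-transferred. ADP at 130 uM final then starts the reaction, which runs 45 min at room temperature. Detection reagent is added for 10 min before luminescence is imaged.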
Cycloheximide cs – counter-screen for Shiga toxin inhibitors: cycloheximide protein synthesis inhibition | AID 2314 | actives 12% (n = 300,000) | max response, % | cell reporter, cycloheximide protein synthesis inhibition counterscreen; in the data active = max response mostly above about 13%, no sharp cut-off; inactive = mostly below about 14%; note: read at 38.3 µM for the half of the compounds with a filed dose; 0% is about no effect
Giardia FBPA inh-1 – Giardia lamblia aldolase inhibition; purified Giardia FBPA; AID 2451; actives 0.71% (n = 290,000); A8B2U2; Potency, µM (doses to about 59.6 µM), for the others: at the top dose activity, negative = inhibition, most hits filed as inhibitors; note: potency is the fitted concentration of half-maximal effect; % is set by controls: 0 for no effect and ±100 for the full control effect; nearly all actives have a fitted effect of over 55% in size
Target sequence (A8B2U2 whole entry, looked up): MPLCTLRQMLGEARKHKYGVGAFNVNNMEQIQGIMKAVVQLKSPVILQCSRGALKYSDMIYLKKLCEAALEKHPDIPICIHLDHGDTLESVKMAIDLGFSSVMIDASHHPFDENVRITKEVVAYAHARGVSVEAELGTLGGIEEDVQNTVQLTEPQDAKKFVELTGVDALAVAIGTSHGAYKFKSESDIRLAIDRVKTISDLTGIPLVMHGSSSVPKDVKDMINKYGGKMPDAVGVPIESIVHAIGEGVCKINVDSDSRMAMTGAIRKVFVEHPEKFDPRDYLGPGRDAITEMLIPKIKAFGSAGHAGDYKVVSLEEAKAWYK
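Giardia FBPA (40 nM reagent) was preincubated 10 min at RT with compound (up to 57.5 uM final), then substrate plus GAPDH/TPI/NAD/arsenate coupling system with diaphorase/resazurin was added; resorufin fluorescence (525/598 nm) was read after 20 min.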
Giardia growth – Giardia lamblia growth inhibition. Giardia lamblia trophozoite growth inhibition. AID 2785. Potency, µM (highest dose often 57.5 µM), inactives show at the top dose activity change, negative = inhibition, hits mostly inhibitors. shares compounds with Giardia FBPA inh-1. actives 5% (n = 1,500);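 note: potency is the fitted concentration of half-maximal effect; trophozoites exposed to compound for 48 h at 37 °C; % is set by controls: 0 for no effect and ±100 for the full control effect; nearly all actives have a fitted effect of over 70% in size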
Mammal cell tox – mammalian cytotoxicity of Giardia aldolase inhibitor hits; shares compounds with Giardia FBPA inh-1; mammalian cell viability counter-screen, qHTS; Potency, µM (top dose mostly 57.5 µM), inactives show top-dose viability change, negative = toxicity, actives largely listed as inhibitors; actives 4% (n = 1,500);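 note: Chinese hamster ovary cells used as mammalian cytotoxicity surrogate; viability measured as cellular ATP by luminescence; potency is the fitted concentration of half-maximal effect; compound exposure lasted 48 h before reading; % is set by controls: 0 for no effect and ±100 for the full control effect; nearly all actives have a fitted effect of over 60% in size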
Giardia FBPA inh-2 – confirmation of Giardia fructose-bisphosphate aldolase inhibitors | shares compounds with Giardia FBPA inh-1 | purified Giardia aldolase enzyme activity, qHTS | Potency, µM (series often up to 57.5 µM), without a hit: at the top dose activity change, negative = inhibition, most hits filed as inhibitors | actives 5% (n = 1,500) | AID 2787; note: potency is the fitted concentration of half-maximal effect; % is set by controls: 0 for no effect and ±100 for the full control effect; nearly all actives have a fitted effect of over 45% in size
Rabbit FBPA inh – blocks rabbit muscle aldolase in Giardia aldolase selectivity test | shares compounds with Giardia FBPA inh-1 | Rabbit muscle FBPA enzyme inhibition, selectivity counter-screen | Potency, µM (titrated, usually from 57.5 µM), inactives show top-dose activity, negative = inhibition, hits mostly inhibitors | actives 4% (n = 1,500); note: potency is the fitted concentration of half-maximal effect; % is set by controls: 0 for no effect and ±100 for the full control effect; nearly all actives have a fitted effect of over 60% in size
Target sequence (P00883 whole entry, looked up): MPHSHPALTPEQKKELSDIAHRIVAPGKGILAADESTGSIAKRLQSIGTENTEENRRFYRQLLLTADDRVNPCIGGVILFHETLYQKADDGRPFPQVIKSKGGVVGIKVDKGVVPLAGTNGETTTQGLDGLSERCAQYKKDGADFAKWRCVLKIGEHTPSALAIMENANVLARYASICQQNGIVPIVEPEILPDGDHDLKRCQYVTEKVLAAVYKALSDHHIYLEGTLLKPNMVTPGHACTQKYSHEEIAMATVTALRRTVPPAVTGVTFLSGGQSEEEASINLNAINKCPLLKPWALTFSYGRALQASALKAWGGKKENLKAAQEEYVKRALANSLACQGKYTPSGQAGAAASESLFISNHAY
GAPDH coupling – GAPDH inhibition flagged for Giardia aldolase hits; GAPDH coupling enzyme counterscreen, biochemical, qHTS; Potency, µM (titrated, usually from 57.5 µM), for inactives: top-dose activity change, negative = inhibition, usual class: inhibitors; shares compounds with Giardia FBPA inh-1; actives 6% (n = 1,500); note: potency is the fitted concentration of half-maximal effect; % is set by controls: 0 for no effect and ±100 for the full control effect; nearly all actives have a fitted effect of over 55% in size
Starred values were filed as active, the others as inactive; [ ] = dose if it differs, or a comment. Unless noted, calls come from the whole dose curve; as a rule, active = well fitted curve in the direction sought with a large enough effect; inconclusive = small, poorly fitted or top-dose-only effect, or another doubt; inactive = no such curve, though single readings can be large; an effect the other way counts as inactive or inconclusive.

Results for COc1cc(CN2CCN(C(=O)c3ccccc3F)CC2)cc(OC)c1OC ?
RE007 growth inh: 1%; LmPK inhibitor: -8%; Shiga toxin inh: -12; Tb PYK inh: 11%; Cycloheximide cs: -1; Giardia FBPA inh-1: 28µM*; Giardia growth: 1%[10.4 µM]; Mammal cell tox: -13%; Giardia FBPA inh-2: 0%; Rabbit FBPA inh: 8%; GAPDH coupling: 11%

Results for Cc1ccc(C(=O)NC2CCC(C)CC2)s1 (stereo not given) ?
RE007 growth inh: -23%; Tb PYK inh: -1%

How did CCCOC(=O)c1ccc(OCC(O)CN2CCN(C(=O)c3ccccc3)CC2)cc1 (stereo not given) do in these assays?
RE007 growth inh: 10%; LmPK inhibitor: 8%; Shiga toxin inh: 8; Tb PYK inh: 3%; Cycloheximide cs: 17; Giardia FBPA inh-1: -2%

How did Cc1nc2cccnc2n1-c1cccc(C(=O)NCc2cccc(Cl)c2)c1 do in these assays?
Tb PYK inh: -5%[15.4 µM]

How did COc1cc(C(=O)NC(=S)N2C[C@H]3C[C@H](C2)c2cccc(=O)n2C3)cc(OC)c1OC do in these assays?
RE007 growth inh: -12%; LmPK inhibitor: -3%; Shiga toxin inh: -12; Tb PYK inh: -7%; Cycloheximide cs: -3; Giardia FBPA inh-1: 11µM*; Giardia growth: 11%[10.4 µM]; Mammal cell tox: 17%; Giardia FBPA inh-2: 3%; Rabbit FBPA inh: 10%; GAPDH coupling: 9%

How did N#CCCN(CCC#N)S(=O)(=O)c1ccc(C(=O)Nc2nnc(C3=COCCO3)o2)cc1 do in these assays?
RE007 growth inh: 2%; LmPK inhibitor: 2%; Shiga toxin inh: 1; Tb PYK inh: 3%; Cycloheximide cs: 1; Giardia FBPA inh-1: 16µM*; Giardia growth: inconclusive; Mammal cell tox: 15%; Giardia FBPA inh-2: 5%; Rabbit FBPA inh: 16%; GAPDH coupling: 2%

What do the screens show for `O=C(O)CSc1c(O)c2ccccc2[nH]c1=O`?
RE007 growth inh: -15%; LmPK inhibitor: 0%; Shiga toxin inh: -4; Tb PYK inh: -15%; Cycloheximide cs: -2; Giardia FBPA inh-1: 18µM*; Giardia growth: inconclusive; Mammal cell tox: 1%; Giardia FBPA inh-2: -18%; Rabbit FBPA inh: -20%; GAPDH coupling: -18%

Results for C=CCc1cc(Cl)ccc1OCCN1CC(C)OC(C)C1 (stereo not given) ?
RE007 growth inh: -4%; LmPK inhibitor: 0%; Shiga toxin inh: -6; Tb PYK inh: -12%; Cycloheximide cs: -2; Giardia FBPA inh-1: 18µM*; Giardia growth: -19%; Mammal cell tox: -7%; Giardia FBPA inh-2: -6%; Rabbit FBPA inh: -2%; GAPDH coupling: 0%

What do the screens show for `COc1ccc(/C=C/C(=O)NC(=S)N2C[C@H]3C[C@H](C2)c2cccc(=O)n2C3)cc1OC`?
RE007 growth inh: 11%; LmPK inhibitor: 2%; Shiga toxin inh: -9; Tb PYK inh: 3%; Cycloheximide cs: -2; Giardia FBPA inh-1: 7.9µM*; Giardia growth: inconclusive; Mammal cell tox: 1%; Giardia FBPA inh-2: 5%; Rabbit FBPA inh: 0%; GAPDH coupling: 17%

Results for CC(C)c1ccc(S(=O)(=O)/N=C2/C=C(Sc3ncn[nH]3)C(=O)c3ccccc32)cc1 ?
RE007 growth inh: inconclusive; LmPK inhibitor: inconclusive; Shiga toxin inh: 78*; Tb PYK inh: 14µM*; Cycloheximide cs: 36*; Giardia FBPA inh-1: 0.45µM*; Giardia growth: 7.1µM*; Mammal cell tox: 25µM*; Giardia FBPA inh-2: 3.5µM*; Rabbit FBPA inh: 16µM*; GAPDH coupling: 3.5µM*

How did CC(=N\NC(=O)c1ccccc1)/C(=N/O)C(=O)Nc1ccccc1 do in these assays?
RE007 growth inh: -10%; LmPK inhibitor: -5%; Shiga toxin inh: 23; Tb PYK inh: 1%; Cycloheximide cs: -2; Giardia FBPA inh-1: -8%

How did O=C(CCNC(=O)c1ccco1)Nc1ccc(Cl)cc1 do in these assays?
RE007 growth inh: -17%; LmPK inhibitor: 6%; Shiga toxin inh: -16; Tb PYK inh: -1%; Cycloheximide cs: 9; Giardia FBPA inh-1: 0%

What do the screens show for `CCCSc1ncnc2c1c(-c1ccccc1)cn2-c1ccccc1OC`?
Tb PYK inh: 1%

How did CC1(C)Cc2sc3c(=O)[nH]c(=S)[nH]c3c2CO1 do in these assays?
RE007 growth inh: 38%; LmPK inhibitor: -7%; Shiga toxin inh: 42; Tb PYK inh: inconclusive; Cycloheximide cs: 1; Giardia FBPA inh-1: 10µM*; Giardia growth: -5%[38.3 µM]; Mammal cell tox: 5%; Giardia FBPA inh-2: -7%; Rabbit FBPA inh: 12%; GAPDH coupling: 4%

What do the screens show for `O=C(Nc1ccc(F)cc1)Oc1ccc[nH]c1=O`?
LmPK inhibitor: -5%; Shiga toxin inh: 24*; Tb PYK inh: 6%; Cycloheximide cs: 16*; Giardia FBPA inh-1: inconclusive; Giardia growth: 7%[38.3 µM]; Mammal cell tox: -17%; Giardia FBPA inh-2: 0.46µM*; Rabbit FBPA inh: inconclusive; GAPDH coupling: -30%

How did Cc1ccc(NC(=O)/C(=C/c2cccc([N+](=O)[O-])c2)NC(=O)C2CCCCC2)cc1 do in these assays?
RE007 growth inh: -9%; LmPK inhibitor: 5%; Shiga toxin inh: -5; Tb PYK inh: 0%; Cycloheximide cs: -1; Giardia FBPA inh-1: 0%

What do the screens show for `O=C(c1ccc2c(c1)N(Cc1ccccc1)C(=O)c1ccccc1S2(=O)=O)N1CCOCC1`?
Tb PYK inh: 4%
